# Experimental data reported in the supplement of paper PMC4466140.
# Biological target: AgAbp1
# Assay: SPOT peptide array binding signal intensity (averaged, normalized) (arbitrary units (background-subtracted, floor 0; scale differs between SH3 domains)); higher = stronger binding of the SH3 domain to the peptide
# Outline: (§1)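 E. coli BL21(DE3) was used to express GST-fused SH3 domains from four yeast species, which were then purified on glutathione Sepharose. These were incubated at 10 μg/ml in TBS-based blocking buffer overnight at 4°C on cellulose membranes carrying synthetic 15-mer peptides, in which cysteines were replaced by serines. Binding signal is the replicate average of normalized, background-subtracted spot intensity, in arbitrary units that differ between domains.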
row,Binder,SPOT peptide array binding signal intensity
1,GDHPKGPPPPPPPDE,≤ 0

# Biological target: AgBbc1
# Assay: as above
# Outline: as §1
row,Binder,SPOT peptide array binding signal intensity
1,GDHPKGPPPPPPPDE,1

# Biological target: AgBem1-D1
# Assay: as above
# Outline: as §1
row,Binder,SPOT peptide array binding signal intensity
1,GDHPKGPPPPPPPDE,≤ 0

# Biological target: AgBzz1-D1
# Assay: as above
# Outline: as §1
row,Binder,SPOT peptide array binding signal intensity
1,GDHPKGPPPPPPPDE,870

# Biological target: AgBzz1-D2
# Assay: as above
# Outline: as §1
row,Binder,SPOT peptide array binding signal intensity
1,GDHPKGPPPPPPPDE,85

# Biological target: AgCyk3
# Assay: as above
# Outline: as §1
row,Binder,SPOT peptide array binding signal intensity
1,GDHPKGPPPPPPPDE,≤ 0

# Biological target: AgFus1
# Assay: as above
# Outline: as §1
row,Binder,SPOT peptide array binding signal intensity
1,GDHPKGPPPPPPPDE,3.5

# Biological target: AgHof1
# Assay: as above
# Outline: as §1
row,Binder,SPOT peptide array binding signal intensity
1,GDHPKGPPPPPPPDE,≤ 0

# Biological target: AgHse1
# Assay: as above
# Outline: as §1
row,Binder,SPOT peptide array binding signal intensity
1,GDHPKGPPPPPPPDE,≤ 0

# Biological target: AgLsb1
# Assay: as above
# Outline: as §1
row,Binder,SPOT peptide array binding signal intensity
1,GDHPKGPPPPPPPDE,≤ 0

# Biological target: AgLsb4
# Assay: as above
# Outline: as §1
row,Binder,SPOT peptide array binding signal intensity
1,GDHPKGPPPPPPPDE,11.5

# Biological target: AgMyo5
# Assay: as above
# Outline: as §1
row,Binder,SPOT peptide array binding signal intensity
1,GDHPKGPPPPPPPDE,1360

# Biological target: AgNbp2
# Assay: as above
# Outline: as §1
row,Binder,SPOT peptide array binding signal intensity
1,GDHPKGPPPPPPPDE,9

# Biological target: AgRvs167
# Assay: as above
# Outline: as §1
row,Binder,SPOT peptide array binding signal intensity
1,GDHPKGPPPPPPPDE,0.167

# Biological target: AgSho1
# Assay: as above
# Outline: as §1
row,Binder,SPOT peptide array binding signal intensity
1,GDHPKGPPPPPPPDE,11

# Biological target: AgSla1-D1-D2
# Assay: as above
# Outline: as §1
row,Binder,SPOT peptide array binding signal intensity
1,GDHPKGPPPPPPPDE,6

# Biological target: AgSla1-D3
# Assay: as above
# Outline: as §1
row,Binder,SPOT peptide array binding signal intensity
1,GDHPKGPPPPPPPDE,358

# Biological target: CaAbp1-D1
# Assay: as above
# Outline: as §1
row,Binder,SPOT peptide array binding signal intensity
1,GDHPKGPPPPPPPDE,≤ 0

# Biological target: CaAbp1-D2
# Assay: as above
# Outline: as §1
row,Binder,SPOT peptide array binding signal intensity
1,GDHPKGPPPPPPPDE,≤ 0

# Biological target: CaBbc1
# Assay: as above
# Outline: as §1
row,Binder,SPOT peptide array binding signal intensity
1,GDHPKGPPPPPPPDE,≤ 0

# Biological target: CaBem1-D1
# Assay: as above
# Outline: as §1
row,Binder,SPOT peptide array binding signal intensity
1,GDHPKGPPPPPPPDE,≤ 0

# Biological target: CaBzz1-D1
# Assay: as above
# Outline: as §1
row,Binder,SPOT peptide array binding signal intensity
1,GDHPKGPPPPPPPDE,3200

# Biological target: CaBzz1-D2
# Assay: as above
# Outline: as §1
row,Binder,SPOT peptide array binding signal intensity
1,GDHPKGPPPPPPPDE,2040

# Biological target: CaCyk3
# Assay: as above
# Outline: as §1
row,Binder,SPOT peptide array binding signal intensity
1,GDHPKGPPPPPPPDE,≤ 0

# Biological target: CaFus1
# Assay: as above
# Outline: as §1
row,Binder,SPOT peptide array binding signal intensity
1,GDHPKGPPPPPPPDE,≤ 0

# Biological target: CaHof1
# Assay: as above
# Outline: as §1
row,Binder,SPOT peptide array binding signal intensity
1,GDHPKGPPPPPPPDE,0.25

# Biological target: CaHse1
# Assay: as above
# Outline: as §1
row,Binder,SPOT peptide array binding signal intensity
1,GDHPKGPPPPPPPDE,6.5

# Biological target: CaLsb1
# Assay: as above
# Outline: as §1
row,Binder,SPOT peptide array binding signal intensity
1,GDHPKGPPPPPPPDE,≤ 0

# Biological target: CaLsb4
# Assay: as above
# Outline: as §1
row,Binder,SPOT peptide array binding signal intensity
1,GDHPKGPPPPPPPDE,5.5

# Biological target: CaMyo5
# Assay: as above
# Outline: as §1
row,Binder,SPOT peptide array binding signal intensity
1,GDHPKGPPPPPPPDE,41

# Biological target: CaNbp2
# Assay: as above
# Outline: as §1
row,Binder,SPOT peptide array binding signal intensity
1,GDHPKGPPPPPPPDE,≤ 0

# Biological target: CaRvs167
# Assay: as above
# Outline: as §1
row,Binder,SPOT peptide array binding signal intensity
1,GDHPKGPPPPPPPDE,≤ 0

# Biological target: CaRvs167-3
# Assay: as above
# Outline: as §1
row,Binder,SPOT peptide array binding signal intensity
1,GDHPKGPPPPPPPDE,1.25

# Biological target: CaSho1
# Assay: as above
# Outline: as §1
row,Binder,SPOT peptide array binding signal intensity
1,GDHPKGPPPPPPPDE,≤ 0

# Biological target: CaSla1-D1-D2
# Assay: as above
# Outline: as §1
row,Binder,SPOT peptide array binding signal intensity
1,GDHPKGPPPPPPPDE,≤ 0

# Biological target: CaSla1-D3
# Assay: as above
# Outline: as §1
row,Binder,SPOT peptide array binding signal intensity
1,GDHPKGPPPPPPPDE,1.75

# Biological target: ScAbp1
# Assay: as above
# Outline: as §1
row,Binder,SPOT peptide array binding signal intensity
1,GDHPKGPPPPPPPDE,≤ 0

# Biological target: ScBbc1
# Assay: as above
# Outline: as §1
row,Binder,SPOT peptide array binding signal intensity
1,GDHPKGPPPPPPPDE,2.5

# Biological target: ScBem1-D1
# Assay: as above
# Outline: as §1
row,Binder,SPOT peptide array binding signal intensity
1,GDHPKGPPPPPPPDE,≤ 0

# Biological target: ScBzz1-D1
# Assay: as above
# Outline: as §1
row,Binder,SPOT peptide array binding signal intensity
1,GDHPKGPPPPPPPDE,4000

# Biological target: ScBzz1-D2
# Assay: as above
# Outline: as §1
row,Binder,SPOT peptide array binding signal intensity
1,GDHPKGPPPPPPPDE,31.5

# Biological target: ScCyk3
# Assay: as above
# Outline: as §1
row,Binder,SPOT peptide array binding signal intensity
1,GDHPKGPPPPPPPDE,≤ 0

# Biological target: ScFus1
# Assay: as above
# Outline: as §1
row,Binder,SPOT peptide array binding signal intensity
1,GDHPKGPPPPPPPDE,2.5

# Biological target: ScHof1
# Assay: as above
# Outline: as §1
row,Binder,SPOT peptide array binding signal intensity
1,GDHPKGPPPPPPPDE,≤ 0

# Biological target: ScHse1
# Assay: as above
# Outline: as §1
row,Binder,SPOT peptide array binding signal intensity
1,GDHPKGPPPPPPPDE,7.5

# Biological target: ScLsb1
# Assay: as above
# Outline: as §1
row,Binder,SPOT peptide array binding signal intensity
1,GDHPKGPPPPPPPDE,≤ 0

# Biological target: ScLsb2
# Assay: as above
# Outline: as §1
row,Binder,SPOT peptide array binding signal intensity
1,GDHPKGPPPPPPPDE,≤ 0

# Biological target: ScLsb3
# Assay: as above
# Outline: as §1
row,Binder,SPOT peptide array binding signal intensity
1,GDHPKGPPPPPPPDE,≤ 0

# Biological target: ScLsb4
# Assay: as above
# Outline: as §1
row,Binder,SPOT peptide array binding signal intensity
1,GDHPKGPPPPPPPDE,≤ 0

# Biological target: ScMyo3
# Assay: as above
# Outline: as §1
row,Binder,SPOT peptide array binding signal intensity
1,GDHPKGPPPPPPPDE,1390

# Biological target: ScMyo5
# Assay: as above
# Outline: as §1
row,Binder,SPOT peptide array binding signal intensity
1,GDHPKGPPPPPPPDE,1300

# Biological target: ScNbp2
# Assay: as above
# Outline: as §1
row,Binder,SPOT peptide array binding signal intensity
1,GDHPKGPPPPPPPDE,≤ 0

# Biological target: ScPex13
# Assay: as above
# Outline: as §1
row,Binder,SPOT peptide array binding signal intensity
1,GDHPKGPPPPPPPDE,≤ 0

# Biological target: ScRvs167
# Assay: as above
# Outline: as §1
row,Binder,SPOT peptide array binding signal intensity
1,GDHPKGPPPPPPPDE,0.333

# Biological target: ScSho1
# Assay: as above
# Outline: as §1
row,Binder,SPOT peptide array binding signal intensity
1,GDHPKGPPPPPPPDE,≤ 0

# Biological target: ScSla1-D1-D2
# Assay: as above
# Outline: as §1
row,Binder,SPOT peptide array binding signal intensity
1,GDHPKGPPPPPPPDE,≤ 0

# Biological target: ScSla1-D3
# Assay: as above
# Outline: as §1
row,Binder,SPOT peptide array binding signal intensity
1,GDHPKGPPPPPPPDE,≤ 0

# Biological target: SpAbp1-D1
# Assay: as above
# Outline: as §1
row,Binder,SPOT peptide array binding signal intensity
1,GDHPKGPPPPPPPDE,≤ 0

# Biological target: SpBbc1
# Assay: as above
# Outline: as §1
row,Binder,SPOT peptide array binding signal intensity
1,GDHPKGPPPPPPPDE,1.25

# Biological target: SpBzz1-D1
# Assay: as above
# Outline: as §1
row,Binder,SPOT peptide array binding signal intensity
1,GDHPKGPPPPPPPDE,42

# Biological target: SpBzz1-D2
# Assay: as above
# Outline: as §1
row,Binder,SPOT peptide array binding signal intensity
1,GDHPKGPPPPPPPDE,1.5

# Biological target: SpCyk3
# Assay: as above
# Outline: as §1
row,Binder,SPOT peptide array binding signal intensity
1,GDHPKGPPPPPPPDE,≤ 0

# Biological target: SpHof1
# Assay: as above
# Outline: as §1
row,Binder,SPOT peptide array binding signal intensity
1,GDHPKGPPPPPPPDE,≤ 0

# Biological target: SpHof1-2
# Assay: as above
# Outline: as §1
row,Binder,SPOT peptide array binding signal intensity
1,GDHPKGPPPPPPPDE,1.5

# Biological target: SpHof1-3
# Assay: as above
# Outline: as §1
row,Binder,SPOT peptide array binding signal intensity
1,GDHPKGPPPPPPPDE,≤ 0

# Biological target: SpHse1
# Assay: as above
# Outline: as §1
row,Binder,SPOT peptide array binding signal intensity
1,GDHPKGPPPPPPPDE,85.2

# Biological target: SpLsb1
# Assay: as above
# Outline: as §1
row,Binder,SPOT peptide array binding signal intensity
1,GDHPKGPPPPPPPDE,0.5

# Biological target: SpLsb4
# Assay: as above
# Outline: as §1
row,Binder,SPOT peptide array binding signal intensity
1,GDHPKGPPPPPPPDE,≤ 0

# Biological target: SpMyo1
# Assay: as above
# Outline: as §1
row,Binder,SPOT peptide array binding signal intensity
1,GDHPKGPPPPPPPDE,1500

# Biological target: SpNbp2
# Assay: as above
# Outline: as §1
row,Binder,SPOT peptide array binding signal intensity
1,GDHPKGPPPPPPPDE,≤ 0

# Biological target: SpPex13
# Assay: as above
# Outline: as §1
row,Binder,SPOT peptide array binding signal intensity
1,GDHPKGPPPPPPPDE,2

# Biological target: SpRvs167
# Assay: as above
# Outline: as §1
row,Binder,SPOT peptide array binding signal intensity
1,GDHPKGPPPPPPPDE,9

# Biological target: SpSla1-D1-D2
# Assay: as above
# Outline: as §1
row,Binder,SPOT peptide array binding signal intensity
1,GDHPKGPPPPPPPDE,9

# Biological target: SpSla1-D3
# Assay: as above
# Outline: as §1
row,Binder,SPOT peptide array binding signal intensity
1,GDHPKGPPPPPPPDE,≤ 0
